According to PubChem BioAssay (NCATS):
Records with an inconclusive call do not appear. Activity calls are given as the source filed them. Unless noted, the call rests on the fitted dose curve; in most records, active means well fitted curve in the direction sought with a large enough effect; inconclusive means small, poorly fitted or top-dose-only effect, or another doubt; inactive means no such curve, though single readings can be large; an effect the other way counts as inactive or inconclusive.

Tests used:
[1] = target: Alpha-galactosidase (Coffea arabica) (UniProt Q42656); assay: Counterscreen for Glucocerebrosidase Inhibitors: qHTS Assay for Coffee Bean alpha-Galactosidase at pH 4.5 (AID 957); further: series mostly up to about 77 µM
Sequence of Alpha-galactosidase (Coffea arabica) (Q42656 whole entry, looked up): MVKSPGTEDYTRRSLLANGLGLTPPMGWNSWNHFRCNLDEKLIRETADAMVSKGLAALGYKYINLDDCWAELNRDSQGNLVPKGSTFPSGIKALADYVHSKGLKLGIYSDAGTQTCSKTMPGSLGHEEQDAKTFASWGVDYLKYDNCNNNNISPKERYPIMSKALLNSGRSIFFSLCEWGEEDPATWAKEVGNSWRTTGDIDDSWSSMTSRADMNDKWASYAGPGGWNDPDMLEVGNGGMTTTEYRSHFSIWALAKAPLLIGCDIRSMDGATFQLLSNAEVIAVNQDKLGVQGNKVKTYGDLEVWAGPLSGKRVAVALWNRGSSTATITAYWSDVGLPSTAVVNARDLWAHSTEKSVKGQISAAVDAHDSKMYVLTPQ
Outline: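 Quantitative HTS of compounds (0.7 nM to 77 uM) against coffee bean alpha-galactosidase at pH 4.5, measuring 4-methylumbelliferone fluorescence released from 80 uM substrate.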

[2] = target: Alpha-galactosidase (Coffea arabica) (UniProt Q42656); assay: Counterscreen for Glucocerebrosidase Inhibitors: qHTS Assay for Coffee Bean alpha-Galactosidase at pH 5.9 (AID 998)
Outline: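 Enzyme 2 nM + cpd (0.7 nM–77 uM titration) + 4-MU-alpha-Gal 80 uM, pH 5.9 citrate/Tween-20, RT 20 min, NaOH/glycine stop pH 10, fluor 365/440. Normalized to no-enzyme and full-activity controls; Hill-fit AC50.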

[3] = Validation screen for inhibitors of Lassa infection (AID 463096; calls by dose curve; further: potency means the concentration at half of the fitted maximal effect)
[4] = Inducers of the Endoplasmic Reticulum Stress Response (ERSR) in human glioma: Validation (AID 504836)
Outline: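 Stably transfected U87-MG glioma cells carrying a GRP78-based luciferase sensor; 16 h compound incubation. Luminescence end-point read 10 min after Bright-Glo addition at room temperature.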

[5] = qHTS for Inhibitors of the Functional Ribonucleoprotein Complex (vRNP) of Lassa (LASV) Arenavirus: LASV Primary Screen - GLuc reporter signal (AID 1347082; calls by dose curve; tested in HEK293 reporter line; further: series mostly up to about 57 µM; nearly all actives have a fitted effect of over 60% in size)
[6] = qHTS for Inhibitors of the Functional Ribonucleoprotein Complex (vRNP) of Lassa (LASV) Arenavirus: Viability assay - alamar blue signal for LASV Primary Screen (AID 1347083; calls by dose curve; tested in HEK293 reporter line; further: series mostly up to about 57 µM; nearly all actives have a fitted effect of over 80% in size)
[7] = qHTS for Inhibitors of the Functional Ribonucleoprotein Complex (vRNP) of Lymphocytic Choriomeningitis Arenaviruses (LCMV): Viability assay - alamar blue signal for LCMV Primary Screen (AID 1347085; calls by dose curve; tested in HEK293 reporter line; further: series mostly up to about 57 µM; nearly all actives have a fitted effect of over 80% in size)
[8] = target: Nucleoprotein (Lymphocytic choriomeningitis virus (strain Armstrong)) (UniProt P09992); assay: qHTS for Inhibitors of the Functional Ribonucleoprotein Complex (vRNP) of Lymphocytic Choriomeningitis Arenaviruses (LCMV): LCMV Primary Screen - GLuc reporter signal (AID 1347086; calls by dose curve; further: series mostly up to about 57 µM; nearly all actives have a fitted effect of over 70% in size)
Sequence of Nucleoprotein (Lymphocytic choriomeningitis virus (strain Armstrong)) (P09992 whole entry, looked up): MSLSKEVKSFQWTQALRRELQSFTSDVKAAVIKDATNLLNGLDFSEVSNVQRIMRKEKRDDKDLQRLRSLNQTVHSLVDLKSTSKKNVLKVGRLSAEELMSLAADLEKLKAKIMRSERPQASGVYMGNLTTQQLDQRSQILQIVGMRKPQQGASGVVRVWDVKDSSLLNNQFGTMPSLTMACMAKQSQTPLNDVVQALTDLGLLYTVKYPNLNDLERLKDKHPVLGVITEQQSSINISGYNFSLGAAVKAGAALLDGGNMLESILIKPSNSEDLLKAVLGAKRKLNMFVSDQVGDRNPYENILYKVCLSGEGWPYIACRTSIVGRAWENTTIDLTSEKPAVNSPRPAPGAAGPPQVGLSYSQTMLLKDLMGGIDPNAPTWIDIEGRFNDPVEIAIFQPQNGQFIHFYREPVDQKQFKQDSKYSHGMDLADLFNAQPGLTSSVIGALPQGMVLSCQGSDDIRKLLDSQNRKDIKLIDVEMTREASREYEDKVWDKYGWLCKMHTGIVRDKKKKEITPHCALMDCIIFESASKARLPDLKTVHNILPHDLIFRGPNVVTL

Measured: Potency

Cc1cc2c(cc1Cl)N(C(=O)Nc1ccnc3ccccc13)CC2
inactive: all assays above

O=C1CCC(c2ccc(-n3ccnc3)cc2)=NN1
inactive: all assays above

C[C@H](O)C(=O)C1=Nc2c(nc(N)[nH]c2=O)NC1
inactive: all assays above

N=c1c[n+](N2CCOCC2)[n-]o1
inactive: all assays above

CC[N+](CC)(CC)CC(=O)Nc1c(C)cccc1C
inactive: all assays above

O=c1[nH]c2cc([N+](=O)[O-])c([N+](=O)[O-])cc2[nH]c1=O
inactive: all assays above

C/C(=C\c1ccc(C(=O)O)cc1)c1ccc2c(c1)C(C)(C)CCC2(C)C
inactive: all assays above

O=C(O)[C@@H]1C[C@@H](C(=O)O)N1
inactive: all assays above

COc1ccccc1N1CCN(CCCCNC(=O)c2ccc3ccccc3c2)CC1
active: [3] 11.2 µM
inactive: all other assays above

N#CC(C#N)=C(N)/C(C#N)=C/c1ccc(O)cc1
inactive: all assays above

NC(N)=NCCCCN=C(N)N
inactive: all assays above

COc1cc2c(CCNC(C)=O)c[nH]c2cc1Cl
inactive: all assays above

O=C(O)c1cc(=O)c2c(Cl)cc(Cl)cc2[nH]1
inactive: all assays above

NC(=O)C(=O)O
inactive: all assays above

CC1(C)CCC2=C(O1)c1ccccc1C(=O)C2=O
active: [3] 11.2 µM
inactive: all other assays above

O=C(O)C1CCNCC1
inactive: all assays above

CNCCNS(=O)(=O)c1cccc2cnccc12
inactive: all assays above

O=C(O)c1cc(=O)cc(C(=O)O)[nH]1
inactive: all assays above

NCCCCN
inactive: all assays above

C#CCn1c(=O)c2c(ncn2C)n(C)c1=O
inactive: all assays above

CNC(=O)c1cc2c(cn1)[nH]c1ccccc12
inactive: all assays above

COc1cc(N)c(Cl)cc1C(=O)OCCN1CCCCC1
inactive: all assays above

NC1(C(=O)O)CC1
inactive: all assays above

NOCC(=O)O
inactive: all assays above

O=c1[nH]c(=O)c2nc3ccccc3nc2[nH]1
inactive: all assays above

Nc1c(S(=O)(=O)O)cc(Nc2ccc(Nc3nc(Cl)nc(Nc4ccc(S(=O)(=O)O)cc4)n3)c(S(=O)(=O)O)c2)c2c1C(=O)c1ccccc1C2=O
inactive: all assays above

CC1(C)CCC=[N+]1[O-]
inactive: all assays above

Cc1nc2c(OCc3ccccc3)cccn2c1CC#N
inactive: all assays above
